In PubChem BioAssay (EPA / NIEHS):
Calls of active or inactive are those of the source. How the source made its calls: active means hit-call score of the fitted dose curve at least 0.9, where 1 is the maximum; inactive means score below 0.9.

Assays:
Details in all cases: mRNA level, 48 h; actives raise or lower the signal
[1] = read-out: Tumor necrosis factor receptor superfamily member 6 (Homo sapiens) (UniProt P25445); experiment: LTEA_HepaRG_FAS: Life Technologies and Expression Analysis (LTEA) Assay for Fas cell surface death receptor (FAS) using HepaRG (AID 2283447)
Summary of the method: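 FAS transcript level was measured by TaqMan qRT-PCR against three housekeeping genes after 48 h chemical exposure. Cells were HepaRG, 0.5% DMSO vehicle, with a top concentration of 100 uM and half-log dilutions over eight points, in duplicate.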

[2] = read-out: Fatty acid synthase (Homo sapiens) (UniProt P49327); experiment: LTEA_HepaRG_FASN: Life Technologies and Expression Analysis (LTEA) Assay for Fatty Acid Synthase (FASN) using HepaRG (AID 2283448)
Summary of the method: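 Cells were plated, cultured 48 h, switched to serum-free induction medium, then dosed in duplicate (max 100 uM, half-log dilutions, 0.5% DMSO) for 48 h. RNA was then isolated and FASN quantified by qRT-PCR.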

[3] = read-out: Cyclin D2 (CCND2), CCND2 (gene 894); experiment: LTEA_HepaRG_CCND2: Life Technologies and Expression Analysis (LTEA) Assay for Cyclin D2 (CCND2) using HepaRG (AID 2283449)
Summary of the method: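 CCND2 transcript levels, quantified by qRT-PCR and normalised to three housekeeping genes, were fitted bidirectionally against 0.5% DMSO. HepaRG cultures were dosed 48 h in duplicate with an 8-point half-log series up to 100 uM.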

[4] = read-out: Cyclin Dependent Kinase Inhibitor 1A (CDKN1A), CDKN1A (gene 1026); experiment: LTEA_HepaRG_CDKN1A: Life Technologies and Expression Analysis (LTEA) Assay for Cyclin Dependent Kinase Inhibitor 1A (CDKN1A) using HepaRG (AID 2283450)
Summary of the method: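 Differentiated human HepaRG cells, pre-cultured 48 h, were exposed in duplicate for 48 h in serum-free induction medium to eight half-log concentrations up to 100 uM (0.5% DMSO). CDKN1A mRNA was measured by qRT-PCR, normalized to ACTB/GAPDH/POLR2A, bidirectionally fitted versus DMSO.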

[5] = read-out: Cyclin D1 (CCND1), CCND1 (gene 595); experiment: LTEA_HepaRG_CCND1: Life Technologies and Expression Analysis (LTEA) Assay for Cyclin D1 (CCND1) using HepaRG (AID 2283451)
Summary of the method: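 Differentiated human HepaRG cells in serum-free induction medium were exposed 48 h to eight half-log concentrations up to 100 uM in 0.5% DMSO; mRNA quantified by TaqMan qRT-PCR, normalized to ACTB, GAPDH, POLR2A, fitted bidirectionally versus DMSO.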

[6] = read-out: catalase (CAT), CAT (gene 847); experiment: LTEA_HepaRG_CAT: Life Technologies and Expression Analysis (LTEA) Assay for catalase (CAT) using HepaRG (AID 2283452)
Summary of the method: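 Expression of CAT was quantified by TaqMan qRT-PCR with ACTB/GAPDH/POLR2A normalization after 48 h chemical exposure of HepaRG. Eight-point half-log series, top 100 uM, in 0.5% DMSO; gain or loss fitted against vehicle.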

[7] = read-out: Cytochrome P450 (CYP1A1), CYP1A1 (gene 1543); experiment: LTEA_HepaRG_CYP1A1: Life Technologies and Expression Analysis (LTEA) Assay for Cytochrome P450 (CYP1A1) using HepaRG (AID 2283454)
Summary of the method: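 Differentiated HepaRG cells in serum-free induction medium were exposed in duplicate for 48 h to eight half-log concentrations up to 100 uM in 0.5% DMSO. CYP1A1 mRNA was quantified by TaqMan qRT-PCR, normalized to ACTB, GAPDH and POLR2A.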

[8] = read-out: CFLAR gene, CFLAR (gene 8837); experiment: LTEA_HepaRG_CFLAR: Life Technologies and Expression Analysis (LTEA) Assay for CFLAR gene using HepaRG (AID 2283455)
Summary of the method: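 Transcript level by qRT-PCR (normalized to ACTB, GAPDH and POLR2A) after 48 h chemical exposure of HepaRG cells, top concentration 100 uM with half-log steps, 0.5% DMSO vehicle, duplicates; fitted bidirectionally against DMSO baseline.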

[9] = read-out: Forkhead box O1 (FOXO1), FOXO1 (gene 2308); experiment: LTEA_HepaRG_FOXO1: Life Technologies and Expression Analysis (LTEA) Assay for Forkhead box O1 (FOXO1) using HepaRG (AID 2283456)
Summary of the method: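 FOXO1 transcript quantified by qRT-PCR after 48 h chemical exposure (top 100 uM, half-log steps, 0.5% DMSO) of HepaRG cells, housekeeping-normalized (ACTB/GAPDH/POLR2A). Changes fitted in both directions relative to vehicle.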

[10] = read-out: growth arrest and DNA damage 45 (GADD45A), GADD45A (gene 1647); experiment: LTEA_HepaRG_GADD45A: Life Technologies and Expression Analysis (LTEA) Assay for growth arrest and DNA damage 45 (GADD45A) using HepaRG (AID 2283458)
Summary of the method: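 Transcript induction or loss, quantified by TaqMan qRT-PCR against three housekeeping genes, is the read-out. HepaRG cells received chemicals for 48 h across eight half-log concentrations from 100 uM in 0.5% DMSO; gain and loss fitted relative to DMSO.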

[11] = read-out: Forkhead box O3 (FOXO3), FOXO3 (gene 2309); experiment: LTEA_HepaRG_FOXO3: Life Technologies and Expression Analysis (LTEA) Assay for Forkhead box O3 (FOXO3) using HepaRG (AID 2283459)
Summary of the method: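 FOXO3 transcript measured by qRT-PCR (normalized to ACTB, GAPDH, POLR2A) after 48 h exposure of HepaRG cells in serum-free induction medium. Duplicates, eight half-log concentrations up to 100 uM, 0.5% DMSO; gain or loss fitted against DMSO.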

[12] = read-out: ABC Transporter (ABCB1), ABCB1 (gene 5243); experiment: LTEA_HepaRG_ABCB1: Life Technologies and Expression Analysis (LTEA) Assay for ABC Transporter (ABCB1) using HepaRG (AID 2283460)
Summary of the method: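 ABCB1 transcript level measured by TaqMan qRT-PCR against three housekeeping genes after 48 h chemical exposure of differentiated HepaRG cells. Top concentration 100 uM, half-log steps, eight points, 0.5% DMSO vehicle; bidirectional fit relative to DMSO.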

[13] = read-out: growth arrest and DNA damage 45 (GADD45B), GADD45B (gene 4616); experiment: LTEA_HepaRG_GADD45B: Life Technologies and Expression Analysis (LTEA) Assay for growth arrest and DNA damage 45 (GADD45B) using HepaRG (AID 2283461)
Summary of the method: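 Differentiated HepaRG cells, plated 48 h then switched to serum-free induction medium, were exposed 48 h in duplicate to eight half-log concentrations from 100 uM in 0.5% DMSO; mRNA quantified by qRT-PCR, normalized to ACTB/GAPDH/POLR2A, bidirectional fit versus DMSO.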

[14] = read-out: ABC Transporter (ABCB11), ABCB11 (gene 8647); experiment: LTEA_HepaRG_ABCB11: Life Technologies and Expression Analysis (LTEA) Assay for ABC Transporter (ABCB11) using HepaRG (AID 2283463)
Summary of the method: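 ABCB11 transcript levels quantified by TaqMan qRT-PCR against three housekeeping genes after 48 h chemical exposure of HepaRG cultures. Concentrations up to 100 uM in half-log steps, 0.5% DMSO vehicle; both induction and suppression scored.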

[15] = read-out: ABC Transporter (ABCC2), ABCC2 (gene 1244); experiment: LTEA_HepaRG_ABCC2: Life Technologies and Expression Analysis (LTEA) Assay for ABC Transporter (ABCC2) using HepaRG (AID 2283464)
Summary of the method: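 HepaRG cells were plated 48 h, switched to serum-free induction medium, then exposed in duplicate for 48 h to 8 concentrations (top 100 uM, half-log steps, 0.5% DMSO). ABCC2 mRNA was measured by qRT-PCR normalized to ACTB/GAPDH/POLR2A; bidirectional fitting versus DMSO.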

[16] = read-out: Broad substrate specificity ATP-binding cassette transporter ABCG2 (Homo sapiens) (UniProt Q9UNQ0); experiment: LTEA_HepaRG_ABCG2: Life Technologies and Expression Analysis (LTEA) Assay for ABC Transporter (ABCG2) using HepaRG (AID 2283465)
Summary of the method: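 ABCG2 transcript was quantified by TaqMan qRT-PCR against three housekeeping genes in HepaRG cells. Cells were treated in duplicate for 48 h across an 8-point half-log series up to 100 uM, with 0.5% DMSO vehicle. Gain or loss versus DMSO was fit.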

[17] = read-out: ATP-citrate lyase (ACLY), ACLY (gene 47); experiment: LTEA_HepaRG_ACLY: Life Technologies and Expression Analysis (LTEA) Assay for ATP-citrate lyase (ACLY) using HepaRG (AID 2283466)
Summary of the method: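 ACLY mRNA quantified by qRT-PCR on Fluidigm arrays against three housekeeping genes, after 48 h chemical treatment of HepaRG cells (top concentration 100 uM, half-log steps, 0.5% DMSO vehicle). Up- or down-regulation fitted relative to DMSO.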

[18] = read-out: flavin-containing dimethylaniline monooxygenases 3 (FMO3), FMO3 (gene 2328); experiment: LTEA_HepaRG_FMO3: Life Technologies and Expression Analysis (LTEA) Assay for flavin-containing dimethylaniline monooxygenases 3 (FMO3) using HepaRG (AID 2283453)
Summary of the method: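 FMO3 transcript quantified by TaqMan qRT-PCR against three housekeeping genes after 48 h chemical exposure of HepaRG cells. Eight-point half-log series, top 100 uM, 0.5% DMSO vehicle; phenobarbital 1mM induction control; up- or down-regulation fitted.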

[19] = read-out: ABC Transporter (ABCC3), ABCC3 (gene 8714); experiment: LTEA_HepaRG_ABCC3: Life Technologies and Expression Analysis (LTEA) Assay for ABC Transporter (ABCC3) using HepaRG (AID 2283462)
Summary of the method: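 HepaRG cells in serum-free induction medium were exposed for 48 h in duplicate to 8-point half-log concentrations topping at 100 uM in 0.5% DMSO. ABCC3 mRNA was measured by qRT-PCR normalized to ACTB, GAPDH and POLR2A, with bidirectional fitting versus DMSO.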

Fatty acid synthase (Homo sapiens), sequence (P49327 whole entry, looked up): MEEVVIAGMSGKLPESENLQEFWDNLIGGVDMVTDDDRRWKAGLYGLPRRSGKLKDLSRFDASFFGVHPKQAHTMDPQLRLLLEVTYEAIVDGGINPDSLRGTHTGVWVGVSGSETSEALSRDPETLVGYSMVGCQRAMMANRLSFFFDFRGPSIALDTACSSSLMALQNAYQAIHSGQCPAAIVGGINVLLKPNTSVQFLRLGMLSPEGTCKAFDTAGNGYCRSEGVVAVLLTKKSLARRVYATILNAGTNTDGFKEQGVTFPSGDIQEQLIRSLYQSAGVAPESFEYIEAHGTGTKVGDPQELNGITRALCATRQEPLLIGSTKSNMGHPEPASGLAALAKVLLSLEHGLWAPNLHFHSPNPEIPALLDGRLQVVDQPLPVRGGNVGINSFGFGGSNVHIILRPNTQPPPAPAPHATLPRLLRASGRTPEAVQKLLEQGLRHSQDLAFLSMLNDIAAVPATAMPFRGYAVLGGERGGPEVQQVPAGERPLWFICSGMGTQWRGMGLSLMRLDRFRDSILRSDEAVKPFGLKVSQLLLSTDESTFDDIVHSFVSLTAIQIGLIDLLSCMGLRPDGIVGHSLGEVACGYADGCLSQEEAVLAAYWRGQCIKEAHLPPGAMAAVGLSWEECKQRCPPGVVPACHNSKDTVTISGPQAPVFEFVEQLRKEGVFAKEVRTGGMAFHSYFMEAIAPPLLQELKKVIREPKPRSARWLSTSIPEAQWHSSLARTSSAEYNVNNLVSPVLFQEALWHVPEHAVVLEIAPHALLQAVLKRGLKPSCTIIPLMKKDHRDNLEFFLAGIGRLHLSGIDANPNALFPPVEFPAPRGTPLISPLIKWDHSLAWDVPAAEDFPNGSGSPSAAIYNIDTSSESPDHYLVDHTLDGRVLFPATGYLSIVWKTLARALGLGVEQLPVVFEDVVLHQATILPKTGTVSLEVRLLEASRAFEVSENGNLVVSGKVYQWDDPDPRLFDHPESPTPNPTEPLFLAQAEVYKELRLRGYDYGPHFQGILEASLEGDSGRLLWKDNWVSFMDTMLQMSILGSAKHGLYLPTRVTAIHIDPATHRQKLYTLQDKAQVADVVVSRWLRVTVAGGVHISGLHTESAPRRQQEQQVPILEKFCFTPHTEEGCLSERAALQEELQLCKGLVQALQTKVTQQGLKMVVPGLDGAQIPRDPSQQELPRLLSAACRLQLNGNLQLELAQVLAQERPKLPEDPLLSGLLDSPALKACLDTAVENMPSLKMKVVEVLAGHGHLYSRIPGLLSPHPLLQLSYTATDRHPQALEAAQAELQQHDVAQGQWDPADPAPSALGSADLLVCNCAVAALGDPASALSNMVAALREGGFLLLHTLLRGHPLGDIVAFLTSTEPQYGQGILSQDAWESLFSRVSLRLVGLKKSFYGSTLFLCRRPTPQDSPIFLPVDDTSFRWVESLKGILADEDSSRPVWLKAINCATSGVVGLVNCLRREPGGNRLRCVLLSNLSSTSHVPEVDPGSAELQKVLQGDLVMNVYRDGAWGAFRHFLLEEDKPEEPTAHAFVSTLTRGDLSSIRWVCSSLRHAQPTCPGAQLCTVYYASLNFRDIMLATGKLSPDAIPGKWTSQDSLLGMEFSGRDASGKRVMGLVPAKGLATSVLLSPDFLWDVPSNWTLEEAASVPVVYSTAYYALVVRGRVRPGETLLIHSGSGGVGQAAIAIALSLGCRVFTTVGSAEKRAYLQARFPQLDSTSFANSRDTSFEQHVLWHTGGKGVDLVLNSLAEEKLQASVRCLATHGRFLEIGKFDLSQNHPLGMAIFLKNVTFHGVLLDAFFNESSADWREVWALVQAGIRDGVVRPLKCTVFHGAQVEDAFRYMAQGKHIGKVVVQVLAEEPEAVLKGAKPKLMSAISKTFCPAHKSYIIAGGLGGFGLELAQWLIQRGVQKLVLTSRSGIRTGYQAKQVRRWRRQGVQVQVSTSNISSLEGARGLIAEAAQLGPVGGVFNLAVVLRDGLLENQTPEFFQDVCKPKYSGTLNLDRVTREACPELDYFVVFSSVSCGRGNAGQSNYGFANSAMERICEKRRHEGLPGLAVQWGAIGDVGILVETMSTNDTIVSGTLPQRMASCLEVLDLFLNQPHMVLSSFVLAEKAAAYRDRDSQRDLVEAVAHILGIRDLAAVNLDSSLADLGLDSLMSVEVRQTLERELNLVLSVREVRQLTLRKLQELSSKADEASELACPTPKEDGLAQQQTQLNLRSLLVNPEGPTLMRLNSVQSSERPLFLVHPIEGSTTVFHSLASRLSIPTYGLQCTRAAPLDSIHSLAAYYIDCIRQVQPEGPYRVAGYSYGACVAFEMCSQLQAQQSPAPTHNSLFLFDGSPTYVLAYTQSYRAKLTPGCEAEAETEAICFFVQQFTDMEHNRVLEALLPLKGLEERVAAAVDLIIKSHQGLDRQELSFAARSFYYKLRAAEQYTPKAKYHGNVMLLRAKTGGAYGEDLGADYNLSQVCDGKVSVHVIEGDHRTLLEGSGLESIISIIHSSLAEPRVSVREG
Broad substrate specificity ATP-binding cassette transporter ABCG2 (Homo sapiens), sequence (Q9UNQ0 whole entry, looked up): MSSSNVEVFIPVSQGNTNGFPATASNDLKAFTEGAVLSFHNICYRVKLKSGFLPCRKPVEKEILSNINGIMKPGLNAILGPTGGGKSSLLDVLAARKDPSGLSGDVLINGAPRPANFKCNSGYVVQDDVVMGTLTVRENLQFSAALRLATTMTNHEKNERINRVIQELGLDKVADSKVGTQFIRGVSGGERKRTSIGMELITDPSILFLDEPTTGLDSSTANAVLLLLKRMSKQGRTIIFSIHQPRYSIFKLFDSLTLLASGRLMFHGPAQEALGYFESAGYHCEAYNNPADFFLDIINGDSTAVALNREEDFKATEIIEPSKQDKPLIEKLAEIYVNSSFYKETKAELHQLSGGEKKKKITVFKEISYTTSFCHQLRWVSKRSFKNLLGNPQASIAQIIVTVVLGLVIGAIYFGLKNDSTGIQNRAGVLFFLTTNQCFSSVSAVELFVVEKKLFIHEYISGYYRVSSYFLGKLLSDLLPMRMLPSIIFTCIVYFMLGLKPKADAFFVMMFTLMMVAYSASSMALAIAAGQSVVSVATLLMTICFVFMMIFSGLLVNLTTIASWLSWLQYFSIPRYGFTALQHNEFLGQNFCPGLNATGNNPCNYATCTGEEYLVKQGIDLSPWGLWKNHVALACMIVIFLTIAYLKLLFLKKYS

OC[C@@H](O)[C@@H](O)[C@H](O)[C@H](O)CO
outcome [1]: inactive
outcome [2]: inactive
outcome [3]: inactive
outcome [4]: inactive
outcome [5]: inactive
outcome [6]: inactive
outcome [7]: inactive
outcome [8]: inactive
outcome [9]: inactive
outcome [10]: inactive
outcome [11]: inactive
outcome [12]: inactive
outcome [13]: inactive
outcome [14]: inactive
outcome [15]: inactive
outcome [16]: inactive
outcome [17]: inactive

NS(=O)(=O)c1cc2c(cc1Cl)NCNS2(=O)=O
outcome [1]: inactive
outcome [2]: inactive
outcome [3]: inactive
outcome [4]: inactive
outcome [6]: inactive
outcome [18]: inactive
outcome [7]: inactive
outcome [8]: inactive
outcome [9]: inactive
outcome [10]: inactive
outcome [11]: inactive
outcome [12]: inactive
outcome [13]: inactive
outcome [14]: inactive
outcome [15]: inactive
outcome [16]: inactive
outcome [17]: inactive

CN1CCCC1=O
outcome [1]: inactive
outcome [2]: inactive
outcome [3]: inactive
outcome [4]: inactive
outcome [6]: inactive
outcome [18]: inactive
AC50 [7]: 50000 nM (active)
outcome [8]: inactive
outcome [9]: inactive
outcome [10]: inactive
outcome [11]: inactive
outcome [12]: inactive
outcome [13]: inactive
outcome [19]: inactive
outcome [14]: inactive
outcome [15]: inactive
outcome [17]: inactive

CC(C)c1ccc(C(=O)N=C(N)N)cc1S(C)(=O)=O
AC50 [1]: 669 nM (active)
outcome [2]: inactive
AC50 [3]: 634 nM (active)
AC50 [4]: 361 nM (active)
outcome [6]: inactive
outcome [18]: inactive
AC50 [7]: 600 nM (active)
AC50 [8]: 361 nM (active)
AC50 [9]: 498 nM (active)
AC50 [11]: 264 nM (active)
AC50 [12]: 8320 nM (active)
outcome [13]: inactive
AC50 [14]: 392 nM (active)
AC50 [15]: 14000 nM (active)
AC50 [16]: 681 nM (active)
outcome [17]: inactive

CCCCN(CCCC)CCCC
outcome [1]: inactive
outcome [2]: inactive
outcome [3]: inactive
outcome [4]: inactive
outcome [6]: inactive
outcome [18]: inactive
outcome [7]: inactive
outcome [8]: inactive
outcome [9]: inactive
outcome [11]: inactive
outcome [12]: inactive
outcome [13]: inactive
outcome [19]: inactive
outcome [14]: inactive
outcome [15]: inactive
outcome [16]: inactive
outcome [17]: inactive

Cc1cccc([N+](=O)[O-])c1C
outcome [1]: inactive
outcome [2]: inactive
outcome [3]: inactive
outcome [4]: inactive
outcome [6]: inactive
outcome [18]: inactive
outcome [7]: inactive
outcome [8]: inactive
outcome [9]: inactive
outcome [10]: inactive
outcome [11]: inactive
outcome [12]: inactive
outcome [13]: inactive
outcome [19]: inactive
outcome [14]: inactive
outcome [15]: inactive
outcome [17]: inactive

COC(=O)c1ccc(O)cc1
outcome [1]: inactive
outcome [2]: inactive
outcome [3]: inactive
outcome [4]: inactive
outcome [5]: inactive
outcome [6]: inactive
outcome [7]: inactive
outcome [8]: inactive
outcome [9]: inactive
outcome [11]: inactive
outcome [12]: inactive
outcome [13]: inactive
outcome [14]: inactive
outcome [15]: inactive
outcome [17]: inactive
